Test results taken from PubChem BioAssay (NCI).
The panel holds about 83,000 compounds, 20% with a hit somewhere; the sample as a whole holds those more often.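 Values shown are percent growth following 48 h exposure of cells in 96-well plates to a single concentration of compound; below 10 was considered active.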 The source made the active and inactive calls.

test system: NCI-H322M lung; assay: NCI-60 one-dose screen, 48 h (100 = growth as untreated, 0 = no growth, -100 = all killed); conditions: 10 µM unless noted
Procedure: Growth inhibition of the NCI-H322M human Non-Small Cell Lung tumor cell line is measured as a screen for anti-cancer activity. Cells are grown in 96 well plates and exposed to the test compound for 48 hours. Compounds are tested at a single concentration, which is 10^-5 M for most compounds. The reported endpoint is percent growth (GI% or GIPRCNT), where numbers from 0 - 100% represent growth inhibition, and numbers from -100% - 0 represent cell death. For example, a value of 40 represents 60% growth inhibition. A value of 0 means no net growth occurred over the course of the experiment. A value of -40 indicates 40% of cells at the beginning of the experiment died by the end of the experiment. A value of -100 means all cells are dead at the end of the experiment.
NCI-60 Human Tumor Cell Lines Screen was performed using the standard one-dose NCI protocol, which is described in more detail at https://dtp.cancer.gov/discovery_development/nci-60/default.htm.
Compounds with GIPRCNT values below 10 were considered active. Activity score was based on GIPRCNT using the following formula: […]
Score is 0 for GIPRCNT values of 100 or above, 50 for GIPRCNT values of 0, and 100 for GIPRCNT values of -100.

SMILES | growth
CCCC[N+](CCCC)=c1ccc2nc3c(C)cc(N(CC)CC)cc3sc-2c1 | 27.6% (inactive)
CN1CCN(CC(=O)Nc2nc3c(s2)Nc2cc(Cl)c(Cl)cc2NC3=O)CC1 | 94.1% (inactive)
CC12CCC3C(CCC4CC(=O)/C(=C\O)CC43C)C1CCC(=O)O2 (stereo not given) | 108% (inactive)
COc1ccc(/C=C2\COc3ccc(O)c(O)c3C2=O)cc1OC | 48.9% (inactive)
Cc1[nH]n(C(N)=S)c(=O)c1N=Nc1ccc(F)c(Cl)c1 | 110% (inactive)
Cn1cc(-c2csc(-c3cn(C)c4ncccc34)n2)c2cc(Br)cnc21 | 104% (inactive)
COc1ccc2c(c1)[nH]c(=O)c1c3cc(OC)c(OC)cc3cn21 | 20.7% (inactive)
Clc1cc(Cl)c(OCC#CI)cc1Cl | 127% (inactive)
Cc1nc2cc(NC(=O)CN3CCN(CCN4C(=O)c5cccc6cccc(c56)C4=O)CC3)ccc2s1 | 69.3% (inactive)
Cc1ccccc1NC(=O)c1cc2ccccc2cc1O | 24.6% (inactive)
C=C1CC[C@@H]2[C@](C)(COC(C)=O)[C@H](OC(C)=O)CC[C@@]2(C)[C@@H]1CC(Nc1ccc(S(=O)(=O)Nc2cc(C)on2)cc1)C1=CCOC1=O (stereo not given in full) | 80.4% (inactive)
COc1ccc2[nH]c(-c3ccccc3)cc2c1 | 120% (inactive)
COc1cc(C2=NN(C(C)=O)C(c3ccc(OC(C)=O)cc3OC(C)=O)O2)c(OC(C)=O)c2ccccc12 (stereo not given) | 19.6% (inactive)
CCCCC1Nc2nc(SC)n(C)c(=O)c2CN(Cc2ccccc2)C1=O (stereo not given) | 90.6% (inactive)
CCOC(=O)c1c2c(c(C)n1Cc1ccc(OC)cc1)-c1nc(N)ncc1CC2 | 113% (inactive)
O=C(/C=C/c1cc2ccccc2[nH]c1=O)c1ccc(O)cc1 | 51.8% (inactive)
CCOC(=O)c1cc(-c2cccnc2)nc2c(Cl)cc(Cl)cc12 | 84.1% (inactive)
COC(=O)CCC1=C(C)C(C)=N/C1=C\c1[nH]c(-c2ccc[nH]2)cc1OC | 12.1% (inactive)
CC/C(=C\c1ccc(N(C)C)cc1)c1ccncc1 | 94.6% (inactive)
CC[C@@H]1OC(=O)[C@H](C)[C@@H](O[C@H]2C[C@@](C)(OC)[C@@H](O)[C@H](C)O2)[C@H](C)[C@@H](O[C@@H]2O[C@H](C)C[C@H](N(C)C)[C@H]2O)[C@](C)(O)C[C@@H](C)[C@@H]2N[C@@H](COCCOC)O[C@H]([C@H]2C)[C@]1(C)O | 96% (inactive)

SMILES | growth
Clc1nc(Cl)c2ncn(-c3ccccc3)c2n1 | 76.8% (inactive)
Cn1cc(-c2nc(-c3c[nH]c4ncc(F)cc34)cs2)c2cccnc21 | 107% (inactive)
O=C(C=C=Nc1ccccc1)C(=O)N=C=Cc1ccccc1 | 93.9% (inactive)
N#Cc1c2ccccc2c2n1-c1ccccc1OC(c1ccccc1)C2=O (stereo not given) | 81.5% (inactive)
CCN(CC)CCNc1ccc(Cl)cc1Cl | 94.9% (inactive)
COc1ccc2c(c1)nc(N)c1c3ccccc3cn21 | 88.1% (inactive)
Cn1[nH]cc(/C=N/C(N)=O)c1=O | 124% (inactive)
NNC(=O)C1CC2c3ccccc3C1c1ccccc12 (stereo not given) | 116% (inactive)
CC[N+](C)(CC)CCCC(C)Nc1ccnc2cc(Cl)ccc12 (stereo not given) | 96.5% (inactive)
C[C@@H]1CC[C@H]2[C@@H](C)C(O)O[C@@H]3O[C@]4(C)CC[C@@H]1[C@]32OO4 (stereo not given in full) | 68.9% (inactive)
COc1ccc(C(=O)/C=C/c2c(Cl)nc3c(c(C)nn3-c3ccccc3)c2-c2ccc(Br)cc2)cc1 | 109% (inactive)
c1ccc2c(c1)[nH]c1c2cc[n+]2cc3c(cc12)CCCC3 | 29.8% (inactive)
CCOC(=O)/C=C(/C)Sc1cc(O)c2ccccc2c1O | -19.9% (active)
CN(C)c1ccc2[nH]c3c(C(N)=O)cc(=O)c(=O)c=3oc2c1 | 109% (inactive)
OC(c1cc(C(F)(F)F)nc2c(C(F)(F)F)cccc12)C1CCCCN1 (stereo not given) | 64.8% (inactive)
CN(C)c1ccc(/C=C(\C#N)c2nc3ccccc3c(=O)[nH]2)cc1 | 89.7% (inactive)
COc1ccc2nc(NC(=O)c3cc(-c4ccc(F)cc4)n4nc(-c5ccccc5)cc4n3)sc2c1 | 82.8% (inactive)
Cc1ccc(C(=O)Nc2ccc(Cl)cc2C(=O)NCc2ccccc2)cc1 | 98.2% (inactive)
Nc1nc(SCc2ccccc2Cl)c(-c2ccccc2)c(SCc2ccccc2Cl)n1 | 107% (inactive)
Oc1ccc(-c2nn(-c3ccccc3)cc2-c2nc3ccccc3s2)cc1 | 97.3% (inactive)
